{
  "source": "ChEMBL document CHEMBL4513160",
  "about": "“CO-ADD screening of MMV (CH) - Small Polar Library”",
  "note": "Out of some 23,000 compounds screened, about 30 (0.1%) showed an effect of 50% or more. The list comes from a sample in which strong results are over-represented; it also holds similar structures and randomly drawn compounds. Results with a measured potency or affinity are listed apart.",
  "data": [
    {"tested_on": "Pseudomonas aeruginosa", "details": "Concentration 300 ug.mL-1; ASSAY_TEST Inhibition of Bacterial Growth; detection method Absorption (OD600); MEDIA CAMHB; plate type 384well; NBS; CORNING #3640; time 18 hr", "units": {"Inhibition": "%"}, "values": [
      {"smiles": "CSCc1noc(CN2CCC(=O)NCC2C)n1", "note": "(stereo not drawn)", "Inhibition": 2.5},
      {"smiles": "CCc1n[nH]c(=O)n1CC", "Inhibition": 16.77},
      {"smiles": "O=C1C=CC(=O)N1C1CCCCC1", "Inhibition": 14.45},
      {"smiles": "O=C(c1cc(F)ccc1Br)N1CCNCC1", "Inhibition": -21.94},
      {"smiles": "CNCc1ncc(C)c(OC)c1C", "Inhibition": 22.51},
      {"smiles": "CC(=O)NCc1ccc(C(=O)CSc2ccccn2)s1", "Inhibition": 23.63},
      {"smiles": "CN(Cc1cccc(C#N)c1)C(=O)C1CC1", "Inhibition": 11.31},
      {"smiles": "CN(C)S(=O)(=O)NCc1ccc(Cn2ccnc2)cc1", "Inhibition": -10.43},
      {"smiles": "CC(=O)NCCCNCc1ccc(Br)c2cccnc12", "Inhibition": 29.22},
      {"smiles": "OCc1cccc2ncccc12", "Inhibition": -43.09},
      {"smiles": "NC(=O)C1(NCc2ccc(Br)c3cccnc23)CC1", "Inhibition": 4.47},
      {"smiles": "NC(=O)CCNCc1ccc(Cl)c2cccnc12", "Inhibition": 17.51},
      {"smiles": "O=C(c1nnsc1-c1ccc(Cl)cc1)N1CCSCC1", "Inhibition": -1.35},
      {"smiles": "CN(C)CCCC(=O)N1CCCC(CO)(CC2CC2)C1", "note": "(stereo not drawn)", "Inhibition": -1.87},
      {"smiles": "CC1CCN(C(=O)CCN2C[C@H](C3CC3)[C@@H](N)C2)CC1", "Inhibition": 0.49},
      {"smiles": "OC(CN1CCn2ccnc2C1)c1ccc(Cl)cc1", "note": "(stereo not drawn)", "Inhibition": -6.36},
      {"smiles": "CSCCC(O)C(=O)NCCc1scnc1C", "note": "(stereo not drawn)", "Inhibition": -25.65},
      {"smiles": "COCCN(Cc1ccccn1)C(=O)CC1CCNC1", "note": "(stereo not drawn)", "Inhibition": -0.17},
      {"smiles": "CN1CCOC[C@H]2CCN(C(=O)c3cccs3)C[C@H]21", "Inhibition": -22.95},
      {"smiles": "CNC(=O)C(C)Sc1nccn1-c1ccc(OC)cc1", "note": "(stereo not drawn)", "Inhibition": 17.22},
      {"smiles": "N#Cc1cccc(CN2CCCC(O)C2)c1", "note": "(stereo not drawn)", "Inhibition": 9.18},
      {"smiles": "CN(CCNC(=O)c1cnc[nH]1)Cc1ccc(F)cc1", "Inhibition": 37.03},
      {"smiles": "CNC1(C(=O)OC)CCCCC1", "Inhibition": -2.18},
      {"smiles": "Cc1cc(NC(=O)CSCC(=O)N2CCC2)no1", "Inhibition": 7.6},
      {"smiles": "CCOC(=O)c1nc(C)n(C)n1", "Inhibition": 10.82},
      {"smiles": "c1cc2c(cc1CNc1nnc(C3CC3)o1)OCCO2", "Inhibition": -5.88},
      {"smiles": "O=C(CCCc1cn[nH]c1)N1CCc2ccccc2C1", "Inhibition": 6.06},
      {"smiles": "CCCC(C)NC(=O)c1coc(C)n1", "note": "(stereo not drawn)", "Inhibition": -6.54},
      {"smiles": "CCN(CC(C)C#N)C(=O)c1ccc(Br)o1", "note": "(stereo not drawn)", "Inhibition": -3.61},
      {"smiles": "COC(=O)[C@@H]1CCN[C@@H]1C(C)C", "Inhibition": 12.69},
      {"smiles": "C1CN(C2CCN(c3nnc(C4CC4)o3)CC2)CCS1", "Inhibition": 8.74},
      {"smiles": "C=C(C)CNC(=O)Nc1cccc(N2CCNC2=O)c1", "Inhibition": -38.18},
      {"smiles": "CCc1ccc(CN(CCO)Cc2nccn2C)nc1", "Inhibition": -17.17},
      {"smiles": "Clc1ccc(-c2noc(CN3CCCNCC3)n2)cc1", "Inhibition": 46.35},
      {"smiles": "NC(=O)c1cc(N2CCCC2)ccn1", "Inhibition": -17.78},
      {"smiles": "Fc1ccc2[nH]cnc2c1", "Inhibition": 26.41},
      {"smiles": "CNCCC1CCCO1", "note": "(stereo not drawn)", "Inhibition": 6.91},
      {"smiles": "CNC1CC(=O)N(Cc2ccccc2)C1=O", "note": "(stereo not drawn)", "Inhibition": -1.73},
      {"smiles": "CC1(C)C[S+]([O-])CCN1C(=O)c1cccc(F)c1Cl", "note": "(stereo not drawn)", "Inhibition": 17.16},
      {"smiles": "CCN(CC)C(=O)[C@@H]1C[C@@H](N)CN1C(=O)CS(C)(=O)=O", "Inhibition": 7.51},
      {"smiles": "Nc1ncn(S(=O)(=O)c2ccccc2)n1", "Inhibition": -6.3},
      {"smiles": "Cc1n[nH]cc1CNCc1ccc(-n2ccnc2)nc1", "Inhibition": 0.04},
      {"smiles": "O=C(CC1CCCN1)c1ccco1", "note": "(stereo not drawn)", "Inhibition": 24.64},
      {"smiles": "CC(O)C(=O)NC(N)=O", "note": "(stereo not drawn)", "Inhibition": 10.69},
      {"smiles": "O=c1ccoc2ccc(F)cc12", "Inhibition": 24.86},
      {"smiles": "CCCn1cnnc1CNCC(=O)Nc1cnccn1", "Inhibition": 7.89},
      {"smiles": "CNC(=O)NC(=O)C(C)N1CCN(c2nccs2)CC1", "note": "(stereo not drawn)", "Inhibition": 0.51},
      {"smiles": "CCCc1nnc(N2CCC3(CC2)OCC(C)O3)s1", "note": "(stereo not drawn)", "Inhibition": -23.27},
      {"smiles": "CC(C)NC(=O)c1cn(Cc2ccc(Cl)cc2)nn1", "Inhibition": 37.8},
      {"smiles": "CCOC(=O)CNC(=O)N1CCn2cccc2C1C", "note": "(stereo not drawn)", "Inhibition": -25.66},
      {"smiles": "O=C(Cc1ccsc1)N[C@@H]1CCOC[C@H]1OCCO", "Inhibition": 1.98},
      {"smiles": "c1ccc(C2=NN=C(NC3CC3)SC2)cc1", "Inhibition": 6.85},
      {"smiles": "O=C(Cc1cccc(O)c1)NCCn1cc(Cl)cn1", "Inhibition": -17.42},
      {"smiles": "COc1cc(C(=O)N[C@@H]2CC[C@@H](N)C2)ccc1F", "Inhibition": 12.15},
      {"smiles": "N[C@@H]1CCOc2c(F)ccc(F)c21", "Inhibition": 32.11},
      {"smiles": "CC(Sc1ccccc1Cl)C(=O)NCC(=O)N(C)C", "note": "(stereo not drawn)", "Inhibition": 4.5},
      {"smiles": "CCC(c1ccc(F)cc1)N1CC[S+]([O-])CC1", "note": "(stereo not drawn)", "Inhibition": 11.41},
      {"smiles": "NS(=O)(=O)N(Cc1cccnc1)Cc1ccco1", "Inhibition": 8.52},
      {"smiles": "COCCNCC(=O)Nc1cccc(CSC)c1", "Inhibition": 7.12},
      {"smiles": "CCn1nc(C)c(CN2CCCCC(N)C2)c1C", "note": "(stereo not drawn)", "Inhibition": 14.9},
      {"smiles": "O=C(CCN1CCC(CO)CC1)Nc1ccccc1F", "Inhibition": 3.62},
      {"smiles": "Cc1noc(CN2CCN(S(C)(=O)=O)CC2)n1", "Inhibition": -16.86},
      {"smiles": "CCS(=O)(=O)c1cncnc1N", "Inhibition": 19.95},
      {"smiles": "Cc1noc(C)c1CCC(=O)NC(C)c1ccccn1", "note": "(stereo not drawn)", "Inhibition": -45.2},
      {"smiles": "Cc1cc(C)cc(N2CCNCC2=O)c1", "Inhibition": 2.16},
      {"smiles": "NC(=O)C1=NOC(CNCc2ccccc2Cl)C1", "note": "(stereo not drawn)", "Inhibition": 23},
      {"smiles": "Cc1cc(C(=O)N[C@@H]2CCOC[C@H]2O)sc1C", "Inhibition": 10.73},
      {"smiles": "COc1ccc2[nH]c(CCCN)nc2c1", "Inhibition": 28.12}
    ]}
  ]
}
